Assay outcomes (PubChem BioAssay)
NR5A2 inv ag: LRH-1 (NR5A2) inverse agonists, primary screen, cell-based, luminescence, HEK293T, StAR-luciferase reporter; AID 602396, 2012; 360,000 tested, 0.13% active; Nuclear receptor subfamily 5 group A member 2 (Homo sapiens), O00482; LRH-1 transfected, 24 h; inhibition, % at 3.6 µM;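 active = inhibition above the mean inhibition of all tested compounds plus 3 SD, cut at about 73% in these data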
Gli-Sufu antag: Gli-Sufu pathway antagonists, primary screen, luciferase luminescence, Sufu-KO-LIGHT cells, uHTS; inhibition, % at 5 µM; 340,000 tested, 0.74% active; AID 588413, 2011; Sufu-KO-LIGHT fibroblasts, Gli luciferase reporter luminescence;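 active = inhibition above about 55%, limit read from the data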
COUP-TFII inh: NR2F2 transcriptional activity inhibitors, primary screen, cell-based, luciferase reporter, HEK293T, luminescence; COUP transcription factor 2 (Homo sapiens), P24468; HEK293T NGFI-A luciferase reporter; inhibition, % at 8.6 µM; 370,000 tested, 0.7% active;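 active = inhibition above a per-plate cutoff, mean inhibition of test wells between control levels plus 3 SD, cut at about 38% in these data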;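 note: cells cotransfected with COUP-TFII expression vector driving the NGFI-A reporter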
Target sequence (P24468 whole entry, looked up): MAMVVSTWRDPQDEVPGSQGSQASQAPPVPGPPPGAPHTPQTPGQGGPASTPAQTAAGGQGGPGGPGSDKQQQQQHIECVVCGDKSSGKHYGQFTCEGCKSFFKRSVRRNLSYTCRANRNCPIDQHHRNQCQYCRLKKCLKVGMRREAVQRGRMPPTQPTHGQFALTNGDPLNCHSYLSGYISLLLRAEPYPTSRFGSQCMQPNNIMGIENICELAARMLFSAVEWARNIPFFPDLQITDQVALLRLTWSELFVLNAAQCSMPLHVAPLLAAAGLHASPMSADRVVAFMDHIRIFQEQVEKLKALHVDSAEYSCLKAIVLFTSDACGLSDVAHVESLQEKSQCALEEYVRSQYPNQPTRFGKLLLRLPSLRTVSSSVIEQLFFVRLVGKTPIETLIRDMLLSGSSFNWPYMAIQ
NCOA3 inh: SRC3 coactivator transcriptional activity inhibitors, primary screen, cell-based, luminescence; 360,000 tested, 0.17% active; inhibition, % at 3.6 µM; HEK293 GAL4-SRC3 luciferase reporter; Nuclear receptor coactivator 3 (Homo sapiens), Q9Y6Q9;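 active = inhibition above a per-campaign cutoff, the mean of all compounds plus 3 SD, cut at about 60% in these data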;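 note: higher means less SRC3-driven luciferase light from the GAL4 reporter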
SRC1 inh: SRC1 coactivator transcriptional activity inhibitors, primary screen, cell-based, luminescence | Nuclear receptor coactivator 1 (Homo sapiens), Q15788 | HEK293 GAL4-SRC1 luciferase reporter | inhibition, % at 3.6 µM | 360,000 tested, 0.12% active;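 active = inhibition above the campaign mean plus 3 SD, with each screening campaign given its own cutoff, cut at about 60% in these data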
NCOA2 inhibitor: inhibition of GAL4-SRC2 driven luciferase reporter, primary screen, SRC2 inhibitor project, cell-based, luminescence; Nuclear receptor coactivator 2 (Homo sapiens), Q15596; HEK293 GAL4-SRC2 luciferase reporter; inhibition, % at 9 µM; 370,000 tested, 0.17% active;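 active = inhibition above the mean inhibition of all tested compounds plus 3 SD, set per campaign, cut at about 52% in these data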
Gli antag conf: Gli-SUFU pathway antagonists, confirmation, single concentration, luciferase luminescence, Sufu-KO-LIGHT cells. inhibition, % at 5 µM. AID 602428, 2012. 2,500 tested, 40% active. shares compounds with Gli-Sufu antag. Gli luciferase reporter;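 active = mean inhibition at 5 µM reaching about 45%, limit read from the data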
SufuKO cytotox: cytotoxicity in Sufu-KO-LIGHT cells, confirmation, cytotoxicity control for Gli-SUFU antagonist project, cell-based, ATP luminescence, single concentration; AID 651994, 2013; 2,500 tested, 32% active; cytotoxicity, % at 5 µM; shares compounds with Gli-Sufu antag;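 active = mean cytotoxicity at 5 µM above about 25%, limit read from the data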;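 note: cells exposed to compound overnight for roughly 16 to 18 hours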
Wnt3a cs: Wnt3a reporter signal inhibition, confirmation, counter-screen for Gli-SUFU antagonist project, Wnt-LIGHT cells, luminescence, single concentration; shares compounds with Gli-Sufu antag; Wnt3a-driven luciferase reporter; inhibition, % at 6.25 µM; 2,500 tested, 20% active; AID 651995, 2013;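 active = mean inhibition above about 25%, limit read from the data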
Each line names hits and unclear results; the compound was inactive in the other large screens (follow-up assays come after a bar, where shown). Sampled rows, rich in hits. Any-hit rate of the full collection: about 1.3%.

Cc1cc(NC(=O)CSc2nc3c([nH]c4ccccc43)c(=O)n2-c2ccccc2F)no1	Gli-Sufu antag 58 | Gli antag conf 56 | SufuKO cytotox inactive | Wnt3a cs inactive
COc1ccc(C2=Nn3c(nnc3-c3ccccc3OC)SC2)cc1OCC1CC1	Gli-Sufu antag 65 | Gli antag conf 60 | SufuKO cytotox 65 | Wnt3a cs inactive
C=CC[C@H]1c2ccccc2[C@H]2N3N=Cc4ccccc4[C@H]3[C@H](CCCC)C(=O)N2N1C(=O)c1ccccc1	none (no result: NR5A2 inv ag, Gli-Sufu antag, NCOA3 inh, SRC1 inh)
Cc1ccccc1C(=O)N1CCC(Oc2cccnc2)CC1	none (no result: NR5A2 inv ag, Gli-Sufu antag, NCOA3 inh, SRC1 inh)
COc1ccc2c(c1OC)C(=O)OC2C1c2c(cc3c(c2OC)OCO3)CCN1C (stereo unspecified)	none | Gli antag conf inactive | SufuKO cytotox inactive | Wnt3a cs inactive
CCOC(=O)Nc1ccc2c(c1)[C@@]1(CC(=O)N(CC(C)C)C1c1ccccc1)C(=O)N2C (stereo partly specified)	none (no result: NR5A2 inv ag, Gli-Sufu antag, NCOA3 inh, SRC1 inh)
O=C(O)Cn1cccc1C(=O)c1ccccc1	Gli-Sufu antag 96 (no result: COUP-TFII inh, NCOA2 inhibitor) | Gli antag conf inactive | SufuKO cytotox inactive | Wnt3a cs inactive
COc1ccccc1OCC(=O)/C=C1/N(C)c2ccccc2C1(C)C	none
CCc1nc2ccccc2c(NC(=O)CN2CCC(C)CC2)c1C	none | Gli antag conf inactive | SufuKO cytotox inactive | Wnt3a cs inactive
Oc1cccc(N2CCN(c3cccc(O)c3)CC2)c1	none (no result: NR5A2 inv ag, Gli-Sufu antag, NCOA3 inh, SRC1 inh)
O=C(N/N=C/c1cc(Br)ccc1O)C(=O)Nc1ccccc1OC(F)(F)C(F)F	Gli-Sufu antag 60 | Gli antag conf 73 | SufuKO cytotox 32 | Wnt3a cs 58
COC(=O)c1cn(-c2ccc(-c3noc4c3C(=O)N(CC(=O)N3CCOCC3)CC4)cc2)nn1	none (no result: NR5A2 inv ag, Gli-Sufu antag, NCOA3 inh, SRC1 inh)
COc1cc(C(=O)NC2CCN(C)CC2)ccc1Nc1ncc2c(n1)N(C1CCCC1)CCC(=O)N2C(C)C	none (no result: COUP-TFII inh, NCOA2 inhibitor)
CC(=O)N1CCOc2ccc(S(=O)(=O)NC(C)c3ccccc3)cc21 (stereo unspecified)	Gli-Sufu antag 61 | Gli antag conf inactive | SufuKO cytotox inactive | Wnt3a cs inactive
Cc1cccc(NC(=O)CSc2nnc(SCc3ccc(Cl)cc3)s2)c1	none (no result: NR5A2 inv ag, Gli-Sufu antag, NCOA3 inh, SRC1 inh)
N#Cc1ccc(COC(=O)C2CCC(=O)N2)cc1 (stereo unspecified)	Gli-Sufu antag 99 | Gli antag conf inactive | SufuKO cytotox inactive | Wnt3a cs inactive
CC(C)[C@H](NC(=O)N1CC(=O)Nc2ccccc21)C(=O)Nc1nccs1	none
Cc1cc(N2CCOCC2)nc(-c2ccccc2O)n1	none
O=C(NC1CCCCN(Cc2cccc(Cl)c2)C1=O)c1ccc(-c2ccccc2)cc1 (stereo unspecified)	none (no result: NR5A2 inv ag, Gli-Sufu antag, NCOA3 inh, SRC1 inh)
O=S1(=O)N[C@H](Cc2ccccc2)COc2cc(N3CCCCC3)ccc21	none (no result: NR5A2 inv ag, Gli-Sufu antag, NCOA3 inh, SRC1 inh)
Cc1c(F)cccc1NS(=O)(=O)c1ccc2c(c1)n(C)c(=O)c(=O)n2C	none | Gli antag conf inactive | SufuKO cytotox inactive | Wnt3a cs inactive
O=C(OCc1cn(Cc2ccc(C(F)(F)F)cc2)nn1)N1CCCC1	none (no result: NR5A2 inv ag, Gli-Sufu antag, NCOA3 inh, SRC1 inh)
Cc1cc(-n2c(C)cc(C(=O)CSc3nc(N)cc(=O)[nH]3)c2C)no1	none
c1ccc2c(-c3[nH]ncc3CNCCCn3ncc4ccccc43)cccc2c1	Gli-Sufu antag 58 | Gli antag conf inactive | SufuKO cytotox inactive | Wnt3a cs inactive
